One molecule from the supplement of paper PMC8728848 can be followed below.

The full list was thinned out, with the strongest signals kept by preference.

Common to all, as to assay: glycan array binding signal (z-score within array); higher = stronger binding
What all share (details): glycan notation: IUPAC condensed, linker removed

In experiment [1] the target is GlcNAc(b1-3)Gal(b1-4)GlcNAc(b1-3)Gal(b1-4)GlcNAc(b1-3)Gal(b1-4)GlcNAc(b1-3)Gal(b1-4)GlcNAc(b1-2)Man(a1-3)[GlcNAc(b1-3)Gal(b1-4)GlcNAc(b1-3)Gal(b1-4)GlcNAc(b1-3)Gal(b1-4)GlcNAc(b1-3)Gal(b1-4)GlcNAc(b1-2)Man(a1-6)]Man(b1-4)GlcNAc(b1-4)GlcNAc. Summed up: (§1)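 Columns mapping to the same glycan were averaged after glycan names were converted to IUPAC-condensed notation. The data come from 3228 arrays in the Consortium for Functional Glycomics database, limited to those with an available protein sequence. Binding is reported as a within-array Z-score averaged across arrays of one protein sequence and across linkers.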

The target in experiment [2] is GlcNAc(b1-3)Gal(b1-4)GlcNAc(b1-3)Gal(b1-4)GlcNAc(b1-3)Gal(b1-4)GlcNAc(b1-3)Gal(b1-4)GlcNAc(b1-2)Man(a1-3)[GlcNAc(b1-3)Gal(b1-4)GlcNAc(b1-3)Gal(b1-4)GlcNAc(b1-3)Gal(b1-4)GlcNAc(b1-3)Gal(b1-4)GlcNAc(b1-2)Man(a1-6)]Man(b1-4)GlcNAc(b1-4)[Fuc(a1-6)]GlcNAc. Summed up:
as §1

For experiment [3], the target named is GlcNAc(b1-3)Gal(b1-4)GlcNAc(b1-3)Gal(b1-4)GlcNAc(b1-3)Gal(b1-4)GlcNAc(b1-3)Gal(b1-4)GlcNAc(b1-2)[GlcNAc(b1-3)Gal(b1-4)GlcNAc(b1-3)Gal(b1-4)GlcNAc(b1-3)Gal(b1-4)GlcNAc(b1-3)Gal(b1-4)GlcNAc(b1-6)]Man(a1-6)[GlcNAc(b1-3)Gal(b1-4)GlcNAc(b1-3)Gal(b1-4)GlcNAc(b1-3)Gal(b1-4)GlcNAc(b1-3)Gal(b1-4)GlcNAc(b1-2)Man(a1-3)]Man(b1-4)GlcNAc(b1-4)[Fuc(a1-6)]GlcNAc. Summed up: as §1

Experiment [4] deals with GlcNAc(b1-3)Gal(b1-4)GlcNAc(b1-3)Gal(b1-4)GlcNAc(b1-3)GalNAc. Put shortly:
as §1

Experiment [5] deals with GlcNAc(b1-3)Gal(b1-4)GlcNAc(b1-3)[GlcNAc(b1-3)Gal(b1-4)GlcNAc(b1-3)]GalNAc. Summed up: as §1
In experiment [6] the target is Neu5Ac(a2-3)Gal(b1-3)GalNAc(b1-3)Gal(b1-4)GlcNAc. Put shortly:
as §1

In experiment [7] the target is Neu5Ac(a2-3)Gal(b1-3)GalNAc(b1-4)[Neu5Ac(a2-3)]Gal(b1-4)Glc. Summed up: as §1
The target in experiment [8] is Neu5Ac(a2-3)Gal(b1-3)GlcNAc(b1-2)Man. Put shortly:
as §1

Experiment [9] concerns the target Neu5Ac(a2-3)Gal(b1-3)GlcNAc(b1-3)Gal(b1-4)GlcNAc. Put shortly:
as §1

The target in experiment [10] is Neu5Ac(a2-3)Gal(b1-3)]Neu5Ac(a2-3)Gal(b1-4)]GlcNAc. Summed up: as §1
Experiment [11] concerns the target Neu5Ac(a2-6)Gal(b1-4)GlcNAc(b1-2)Man(a1-3)[Neu5Ac(a2-3)Gal(b1-4)GlcNAc(b1-2)Man(a1-6)]Man(b1-4)GlcNAc(b1-4)GlcNAc. Put shortly:
as §1

The target of experiment [12] is Neu5Ac(a2-6)Gal(b1-4)GlcNAc(b1-2)Man(a1-6)Man(b1-4)GlcNAc(b1-4)GlcNAc. Summed up: as §1
Experiment [13] concerns the target Neu5Gc(a2-6)Gal(b1-4)GlcNAc. Put shortly: as §1

B1: Jacalin (Artocarpus integrifolia) (protein)
chain: MAYSSLLSLSVLALLFSISSADTRKWFLANGINQNPIGIIEAAVGVSEDLLNLNGMEAKNDEQSGISQTVIVGPWGAKVSTSSNGKAFDDGAFTGIREINLSYNKETAIGDFQVVYDLNGSPYVGQNHKSFITGFTPVKISLDFPSEYIMEVSGYTGNVSGYVVVRSLTFKTNKKTYGPYGVTSGTPFNLPIENGLIVGFKGSIGYWLDYFSMYLSL
With B1, the “glycan array binding signal (z-score)” value in experiment [1] was 4.05; in experiment [2], 4.23; in experiment [3], 5.64; in [4] it was 1.03; in experiment [5], 0.857; in experiment [6] it was -0.336. Further, the “glycan array binding signal (z-score)” value is -0.262 in [7]; -0.194 in [8]; -0.274 in experiment [9]; -0.263 in [10]; -0.241 in [11]; -0.259 in experiment [12]. Also, in [13], the “glycan array binding signal (z-score)” value was -0.247.
